# Tau fil binding = tau filament binding; P10636; recombinant tau filaments, thioflavin S fluorescence, 15 h; filaments grown with octadecylsulfate alongside compound; Potency, µM (series often up to 57.1 µM), for the others: top-dose activity change, negative = inhibition; 2% of 71,000 active;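 also: % is scaled to controls: 0 for no effect and ±100 for the full control effect; actives lower thioflavin S fluorescence by blocking filaments or displacing dye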
#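 Thioflavine S fluorescence (ex 450, em 510 nm) reports filaments formed from 1 uM human tau plus 30 uM ODS over 15 h at 37 C (10 mM HEPES pH 7.4, 100 mM NaCl, 5 mM DTT); compounds displacing dye or blocking filaments lower signal.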
# TSHR agonist = activates the human thyroid stimulating hormone receptor. AID 926. Potency, µM (series often up to 57.1 µM), for inactives: at the highest dose activation, most hits filed as activators. P16473. 0.48% of 73,000 active. HEK293-CNG-TSHR cells (CNG channel as cAMP sensor), membrane potential dye, cAMP; active = well fitted activation curve with a large enough effect in the main read-out, with a control signal flat, not every such curve was filed as active; inconclusive = small, poorly fitted or top-dose-only effect, or a change in a side signal; inactive = no such curve, though single readings can be large or run the other way; % of control where 0% means no effect;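 also: the control signal comes from parental cells without the receptor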
# Target sequence (P16473 whole entry, looked up): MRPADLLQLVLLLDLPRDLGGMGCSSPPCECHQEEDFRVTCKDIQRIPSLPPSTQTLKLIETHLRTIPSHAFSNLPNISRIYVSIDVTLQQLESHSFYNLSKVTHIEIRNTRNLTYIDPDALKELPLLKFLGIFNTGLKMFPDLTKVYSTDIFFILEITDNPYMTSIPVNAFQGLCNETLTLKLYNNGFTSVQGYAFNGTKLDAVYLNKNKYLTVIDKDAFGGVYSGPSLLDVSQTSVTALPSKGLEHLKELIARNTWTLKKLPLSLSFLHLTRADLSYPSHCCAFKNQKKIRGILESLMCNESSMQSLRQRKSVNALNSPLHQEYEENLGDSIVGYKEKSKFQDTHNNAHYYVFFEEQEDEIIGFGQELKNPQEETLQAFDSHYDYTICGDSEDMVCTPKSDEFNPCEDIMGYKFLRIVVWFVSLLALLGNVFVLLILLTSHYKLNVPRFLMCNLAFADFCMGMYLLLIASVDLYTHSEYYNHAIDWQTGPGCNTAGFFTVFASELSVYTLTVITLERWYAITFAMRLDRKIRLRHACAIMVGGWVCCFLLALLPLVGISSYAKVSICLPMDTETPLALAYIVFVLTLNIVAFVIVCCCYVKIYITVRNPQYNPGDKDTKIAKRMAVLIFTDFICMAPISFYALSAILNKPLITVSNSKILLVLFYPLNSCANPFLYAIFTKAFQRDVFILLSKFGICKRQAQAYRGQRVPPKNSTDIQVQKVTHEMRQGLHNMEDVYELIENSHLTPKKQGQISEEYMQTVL
#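 cAMP rise detected as CNG-channel membrane depolarization by fluorescent dye (emission 590 nm), 30 min after compound, following 60 min dye loading containing 100 uM RO 20-1724 at room temperature. Cells: TSHR/CNG HEK 293, with parental CNG HEK 293 as control.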
# Hsp90 Hop PPI = changes Hsp90-Hop TPR2A binding signal, up or down. 0.44% of 71,000 active. AlphaScreen TPR2A-His6 binding biotin-Hsp90 C-terminal peptide. Potency, µM (series often up to 57 µM), for inactives: at the top dose activity change, negative = inhibition; active = well fitted curve in either direction with a large enough effect; inconclusive = small, poorly fitted or top-dose-only effect, or another doubt; also: % is scaled to controls: 0 for no effect and ±100 for the full control effect
# DNA Pol III inh = inhibitors of bacterial DNA polymerase III holoenzyme. reconstituted DNA polymerase III holoenzyme replication, biochemical. Potency, µM (doses to about 57.1 µM), inactives show at the top dose activity change, negative = inhibition. 0.25% of 71,000 active. AID 603; also: % is scaled to controls: 0 for no effect and ±100 for the full control effect
#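 Reconstituted *E. coli* holoenzyme (0.35 nM Pol III, 1 nM beta, 154 nM SSB, 2 nM primase) was preincubated with compound for 15 min at RT. Synthesis on 1.4 nM ssM13Gori ran 35 min, then was stopped with PicoGreen/EDTA and read as dsDNA fluorescence.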
# HEK293 cAMP cs = raises cAMP in parental HEK293 cells, TSHR agonist counter-screen; 2.5% of 73,000 active; parental HEK293 CNG cAMP sensor, membrane potential fluorescence; Potency, µM (top dose mostly 57.1 µM), without a hit: at the highest dose activation, most hits filed as activators; also: % of control where 0% means no effect; nearly all actives have a fitted effect of over 55% in size
#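 Parental HEK 293 cells stably expressing a modified CNG channel (no TSHR) report cAMP rise as membrane depolarization. Membrane potential dye with 100 uM RO 20-1724 was loaded for 60 min at room temperature, then compound added for 30 min; fluorescence read at 590 nm.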
# Active calls of the source: *; i = inactive; ? = inconclusive; nt = no result given; [ ] = remark or other dose. Rows were chosen to be rich in hits. Some 5.1% of all compounds tested hit in one or more screens of this group. Unless noted, calls follow the shape of the dose curve; as a rule, active = well fitted curve in the direction sought with a large enough effect; inconclusive = small, poorly fitted or top-dose-only effect, or another doubt; inactive = no such curve, though single readings can be large; an effect the other way counts as inactive or inconclusive. Potency is read from the fitted curve at half-maximal effect.
SMILES,Tau fil binding,TSHR agonist,Hsp90 Hop PPI,DNA Pol III inh,HEK293 cAMP cs
Cc1cccc(OCc2nnc(SCC(=O)N(C(C)C)C(C)C)n2Cc2ccco2)c1C,3%,?,-7%,-3%,7.9µM*
O=C(c1cc(C(F)(F)F)cc(C(F)(F)F)c1)N1CCC2(CC1)CCN(c1ncccn1)CC2,-10%,-4%,-1%,0%,5%
COc1ccc(C(C)=O)cc1CSc1nnc(C)s1,11%,12%,-5%,-6%,10%
COc1ccc(-c2nc3cnc(Nc4cccc(OC)c4)nc3n(Cc3cccs3)c2=O)cc1,70%,2%,-6%,-2%,12%
CCc1cc(=O)oc2cc3oc(C)c(C)c3cc12,13%,?,9%,-1%,25µM*
CC[C@](N)(C(=O)O)C(C)C,-5%[11.4 µM],2%[11.4 µM],-2%[11 µM],8%[11.4 µM],-3%[11.4 µM]
COC(=O)[C@@]1(Cc2ccc(OC)cc2)[C@H]2c3cc(C(=O)N4CCCC4)n(CCc4ccc(OC)c(Br)c4)c3C[C@H]2CN1C(=O)c1ccccc1,9%,?,-23%,-14%,5µM*
c1ccc(-c2nc(N3CCCCCC3)c3ccccc3n2)nc1,13µM*,?,?,-14%,?
COc1ccc(N2CCC(CNS(=O)(=O)c3cccc(C(F)(F)F)c3)C2)cc1 (stereo not drawn),1.3µM*,-13%,-24%,-4%,0%
CCOc1ccccc1NC(=O)N1CCCC1C(=O)Nc1ccc(-n2cnnn2)c(C)c1 (stereo not drawn),-1%,20µM*,-2%,-3%,-2%
O=C(CSc1nc2ccccc2c(=O)n1Cc1ccco1)c1ccccc1,i,?,2%,-6%,?
Cc1ccc(OCCn2c(NC(=O)c3ccco3)nc3ccccc32)cc1,103%,?,?,-9%,16µM*
CN(c1ccc(C(=O)Nc2nccs2)cc1)S(=O)(=O)c1ccccc1,-4%,?,-6%,-4%,32µM*
Cc1ccc(C(=O)CSc2nnc(-c3ccco3)n2Cc2ccccc2)cc1,58%,?,-15%,0%,13µM*
CN(C)CCCn1cc(C2=C(c3c[nH]c4ccccc34)C(=O)NC2=O)c2ccccc21,2µM*,?,?,-11%,-53%
Cc1cc(C)c2nc(-c3ccccn3)cc(C(=O)Nc3cc(C)on3)c2c1,230%,?,-7%,-4%,16µM*
COc1ccc(C(NC(C)=O)c2ccc3cccnc3c2O)c(OC)c1 (stereo not drawn),-14%,15%,16µM*,-4%,-1%
N#Cc1ccc(CN2CC3(CCN(C(=O)c4csnn4)CC3)C2)cc1,4%,-1%,-2%,2%,8%
COCCN(CCOC)c1ncc(Cl)c(C(=O)c2c(C)cc3ccccn23)n1,-18%,?,-15%,0%,32µM*
CC(C)(C)c1ccc(OCC2CO2)cc1 (stereo not drawn),6%,3%,-2%,-2%,21%
O=c1c(-c2cccs2)nc2cncnc2n1-c1ccccc1,236%,?,-3%,1%,25µM*
NC(=O)/N=C(\N)NC(=O)c1ccccc1,3%[11.4 µM],-4%[11.4 µM],-1%[11 µM],0%[11.4 µM],8%[11.4 µM]
COc1ncc2ncc(=O)n(C)c2n1,6%,-4%,-3%,7%,14%
COc1ccc(-c2nnc3sc(-c4ccccn4)nn23)cc1,-6%,8%,-5%,-2%,7%
CCCCOCCCNC(=O)Cc1cccs1,-8%[11.4 µM],?,-2%[11 µM],1%[11.4 µM],1.6µM*
SMILES,Tau fil binding,TSHR agonist,Hsp90 Hop PPI,DNA Pol III inh,HEK293 cAMP cs
CN(C)c1ccc(NC(=O)CCCc2ccccc2)cc1,20µM*,-17%,-13%,-2%,-10%
OC12CCCCC1C(c1ccc3c(c1)OCO3)N(Cc1cccc(F)c1)CC2 (stereo not drawn),16µM*,?,-5%,-6%,?
COC(=O)N1CCC[C@@]2(CCN(Cc3nccs3)C2)C1,9%,2%,-3%,0%,4%
COc1ccc([C@@H](Nc2ncccn2)c2cc3c(cc2O)OCO3)cc1,6%[11.4 µM],0%[11.4 µM],-4%[11 µM],1%[11.4 µM],-1%[11.4 µM]
O=S(=O)(O)c1ccc2c(N=Nc3cccc4ccccc34)c(O)c(S(=O)(=O)O)cc2c1,-11%[11.4 µM],-8%[11.4 µM],-29%[11 µM],-9%[11.4 µM],2%[11.4 µM]
N#Cc1cc2c(nc1SCc1cccnc1)CCCCC2,22%,?,-1%,-4%,10µM*
OCCNc1nc(-c2cccnc2)nc2ccccc12,8%,0%,-2%,-6%,-5%
CC(C)Sc1nc2c(c(=O)[nH]c(=O)n2C)n1CCc1ccccc1,10%,nt,0%,0%,25%
O=C(Nc1ccc(-c2noc(COc3ccccc3Cl)n2)cc1)c1ccco1,3.2µM*,3%,2%,11%,-4%
Nc1ccc(Cl)cc1Cl,12%,?,0%,-2%,-29%
CCn1c(SCC(=O)c2ccc(Cl)cc2)nnc1-c1ccoc1C,0%,?,-5%,-6%,25µM*
Cn1c(-c2ccc(Br)o2)nc2cc(Br)ccc21,37%,?,-12%,-6%,16µM*
O=c1cnc2cnc(Nc3ccccc3)nc2n1Cc1cccs1,-15%,?,-4%,-4%,13µM*
CC1CN(S(=O)(=O)c2cn(C)c(=O)n(C)c2=O)CC(C)O1 (stereo not drawn),3%,40µM*,-6%,-2%,23%
CN(C)CCCNc1cc(O)c2c(c1O)C(=O)c1ccccc1C2=O,1µM*,-23%[11.4 µM],?,?,-26%[11.4 µM]
COc1ccc(NC2c3ccccc3C(=O)N2c2cccnc2)cc1Cl (stereo not drawn),7%,13%,-3%[2.3 µM],5%,3%
COc1ccc(C(=O)CSc2nnnn2Cc2ccccc2)cc1,8%,16%,13%,-6%,22%
O=C1c2ccccc2-c2ccc(N=[N+]([O-])c3ccc4c(c3)C(=O)c3ccccc3-4)cc21,5%[11.4 µM],0%[11.4 µM],-1%[11 µM],-10%[11.4 µM],-6%[11.4 µM]
CCOC(=O)c1ccc(Oc2nc(OC)nc(N(C)C)n2)cc1,?,?,-5%,2%,?
CC(=O)Oc1ccc2occ(C(=O)c3cccs3)c2c1,-5%,?,1%,-1%,25µM*
Cc1nc(-n2nnc3ccccc32)c2c3c(sc2n1)CCCC3,25%,?,14%,-1%,20µM*
C=CCn1c(=N)c(C(=O)NCCCOC)cc2c(=O)n3cccc(C)c3nc21,i,-13%,-24%,-14%,2%
Cc1cccc(C(C)C)c1-n1nnnc1-c1ccccc1,-9%,?,18%,-3%,20µM*

# From PubChem BioAssay
